# In all, about 76,000 compounds went through this assay and about 1,900 (2.5%) were called active. Not shown: some 5% with an inconclusive outcome. Only a selection was taken, and actives are over-represented in it overall. A number with no mark means an inactive call. The call rests on the fitted dose curve; in most records, active means well fitted inhibition curve with a large enough effect; inconclusive means small, poorly fitted or top-dose-only effect; inactive means flat fitted curve, though single readings scatter.
# Target: Luciferin 4-monooxygenase (Photinus pyralis) (UniProt P08659)
# Sequence (P08659 whole entry, looked up): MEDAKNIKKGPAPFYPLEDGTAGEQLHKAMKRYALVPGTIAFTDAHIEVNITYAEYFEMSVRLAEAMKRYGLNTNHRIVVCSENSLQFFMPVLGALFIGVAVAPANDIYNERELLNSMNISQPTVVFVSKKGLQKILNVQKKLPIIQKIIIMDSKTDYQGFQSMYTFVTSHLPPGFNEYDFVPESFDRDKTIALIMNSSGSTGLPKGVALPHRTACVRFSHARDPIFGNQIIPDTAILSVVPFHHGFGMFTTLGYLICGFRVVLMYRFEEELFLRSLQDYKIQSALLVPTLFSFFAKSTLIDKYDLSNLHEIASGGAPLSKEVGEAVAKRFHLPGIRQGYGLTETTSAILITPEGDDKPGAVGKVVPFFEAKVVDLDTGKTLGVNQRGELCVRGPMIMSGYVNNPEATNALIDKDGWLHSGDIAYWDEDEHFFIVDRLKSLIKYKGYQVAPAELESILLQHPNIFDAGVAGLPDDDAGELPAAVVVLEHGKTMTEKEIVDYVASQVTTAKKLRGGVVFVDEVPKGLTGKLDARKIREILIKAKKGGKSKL
# Assay: Firefly luciferase inhibition profiling of diverse chemical library using quantitative high-throughput screening; further: nearly all actives have a fitted effect of over 65% in size
# Details: purified P. pyralis luciferase, luminescence, biochemical; series mostly up to 115 µM; activity change, negative = inhibition: at the top concentration
# In short: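 Purified P. pyralis luciferase (10nM final) in 50mM Tris acetate pH 7.5, 10mM Mg acetate, 0.01% Tween-20, 0.05% BSA with 10uM D-luciferin and 10uM ATP. Compounds titrated qHTS. Luminescence imaged on CCD.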
# On the % scale 0 is the no-effect control and ±100 the full control effect; potency means the concentration at half of the fitted maximal effect.
Structure (SMILES),"activity change, negative = inhibition",Potency
O=C(NCc1nnc2c(-c3nc(C4CC4)no3)cccn12)c1cccnc1,-0.5%,
Cc1cccc(NC(=O)C2CC(=O)N(c3n[nH]c4ccccc34)C2)n1 (stereo not given),-2.55%,
Cc1ccc(S(=O)(=O)Nc2ccc(C)n(CC(=O)NCc3cccc(F)c3)c2=O)cc1,-5.04%,
Cn1cnc(S(=O)(=O)N2CCC(N(C(=O)C3CC3)C3CCOCC3)CC2)c1,10.9%,
Cc1nnn2c(C(=O)NC3CC3)cccc12,,7.08 µM (active)
CCCNc1cc(N2CCC(CCC(=O)Nc3ccc(C)cc3)CC2)ncn1,,28.2 µM (active)
Cc1ccc(S(=O)(=O)N2CCC(CCC(=O)NCc3ccccc3)CC2)cc1,6.85%,
CCn1ncc(N2CCC(NC(=O)C(C)c3ccccc3)CC2)cc1=O (stereo not given),6.63%,
CN(CCCNC1CCC2(CCNCC2)CC1)c1ccccc1,-8.04%,
CCN1c2cc(C(=O)Nc3ccc(SC)cc3)ccc2C(=O)N2CCCCCC21 (stereo not given),-28.6%,
CN1N=C(C(=O)N2CCC(CCC(=O)Nc3ccc4c(c3)OCCO4)CC2)CCC1=O,-20%,
Cc1ccc(C(=O)N2CCC(c3nn(-c4ccccc4)c(=O)[nH]3)CC2)cc1,-1.49%,
Cc1cccc(N2C(=O)CSC23CCN(C(=O)C2CCC2)CC3)c1,-11.1%,
COc1ccc2[nH]c(C(=O)N[C@@H]3CN(S(C)(=O)=O)C[C@H]3CN(C)C)cc2c1,-2.7%,
OC1(CN2CCCCC2)CCN(c2nc3ccccc3s2)C1 (stereo not given),,10 µM (active)
CC(C)CC(=O)N1CCC(c2noc(-c3cnccn3)n2)C1 (stereo not given),6.76%,
CNc1nc(C(=O)NCc2ccc3[nH]c(-c4ccc(F)cc4)c(C)c3c2)cs1,,12.6 µM (active)
COc1ccc(C)cc1NC(=O)Nc1cccc(-c2ccc(N3CCCCC3)nn2)c1,,0.282 µM (active)
COc1ccc(NC(=O)Cn2c(C)ccc(NS(=O)(=O)c3ccccc3)c2=O)cc1,-5.55%,
O=C(Nc1ccc(F)cc1)[C@@H]1C[C@@H](c2ccc(F)cc2)N([S+](=O)([O-])c2ccccc2)C1,-1.83%,
CC(=O)NC1(C)CN(Cc2ccc(-c3ccc4c(ccn4C)c3)s2)C1,,0.316 µM (active)
O=[N+]([O-])c1cccc(-c2noc([C@@H]3C[C@@H](O)CN3Cc3cccc(OC(F)(F)F)c3)n2)c1,-19.4%,
COc1ccccc1Nc1cnc2ccc(-c3ccc(OC)c(OC)c3)nn12,-11% [at 172 µM],
O=C(NCc1ccc(F)c(Cl)c1)C1CCN(C(=O)c2ncn3c2COC(c2ccccc2)C3)CC1 (stereo not given),,11.2 µM (active)

Structure (SMILES),"activity change, negative = inhibition",Potency
CCCc1noc(-c2cn(C3CCN(C(=O)c4ccc(C)s4)CC3)nn2)n1,3.81%,
Cc1nc(-c2ccc(F)cc2)n(Cc2cccc(Cl)c2)c(=O)c1CCO,0.119%,
CC(C)(C)c1ccc(N2C(=O)[C@@H]3C[C@@H](NC(=O)[C@@H](O)c4ccccc4)CCN3C2=O)cc1,,35.5 µM (active)
C=CCC1(OC)CCN(C(=O)c2cnn3cc(CN(CC)CC)cnc23)CC1,-1.51%,
CCCn1c(C)cnc1CC1CCN(C(=O)CCOC)CC1,-2%,
Cc1cccnc1C(=O)N[C@@H]1CN(c2ncccn2)C[C@H]1CO,-4.45%,
O=C(NC1CC1)c1ccc2c(c1)C1(CCN(CC3CC3)C1)CN2Cc1ccccc1 (stereo not given),3.95% [at 172 µM],
Cc1ccc(CNC(=O)c2ccc3c(c2)N(C)C2CCCCN2C3=O)cc1C (stereo not given),-10.8%,
CCN1c2cc(C(=O)NCc3ccc(OC)cc3OC)ccc2C(=O)N2CCCCCC21 (stereo not given),2.45%,
CCNC(=O)O[C@@H]1CO[C@H]2[C@@H]1OC[C@@H]2NC(=S)Nc1cccc2ccccc12,-20% [at 172 µM],
COCCNC(=O)[C@H]1C[C@H](Oc2cccnc2)CN1S(=O)(=O)c1cn(C)cn1,0%,
CC(=O)Nc1ccc(CN2CCCC3(CC(c4cccc(C(F)(F)F)c4)=NO3)C2)cc1 (stereo not given),3.04%,
Cc1cc(NC(=O)c2ccc3c(c2)N(C)C2CCCCCN2C3=O)ccc1F (stereo not given),,17.8 µM (active)
O=C(C1CC1)N1CCCC(c2noc(COc3ccccc3F)n2)C1 (stereo not given),,35.5 µM (active)
COc1ccc(-c2nccc3c(=O)cc(N(C)c4ccccc4)oc23)cn1,-12.8% [at 172 µM],
COc1ccc(CN2C(=O)CO[C@H](c3ccc(NC(=O)c4ccccc4OC)cc3)[C@H]2CO)cc1,-6.83%,
CSCCNC(=O)c1coc(CN2CCN(C/C=C/c3ccccc3)CC2)n1,-2.08%,
CN(C)c1ccc(CN2CCC3(CC(Cc4ccccc4)=NO3)C2)cc1 (stereo not given),-1.37%,
Cc1cccc(-c2cc(C3CCN(S(=O)(=O)c4cccc(C#N)c4)CC3)[nH]n2)c1,7.84%,
O=[N+]([O-])c1ccccc1CN1C[C@H](O)C[C@H]1c1nc(-c2ccc(F)cc2)no1,,50.1 µM (active)
CC(C)CN1CCN(C2CCOC3(CCN(C(=O)C4CCCC4)CC3)C2)CC1 (stereo not given),-1.21%,
CCN1c2cc(C(=O)Nc3ccc(F)c(C)c3)ccc2C(=O)N2CCCCC21 (stereo not given),-21.7%,
CC#CC(=O)N1CCCC(C(=O)Nc2cccc(-c3cccc(C)c3)c2)C1 (stereo not given),,15.8 µM (active)
CN(C)C[C@@H]1CN(C)C[C@H]1NC(=O)c1ccnnc1,11.1%,

Structure (SMILES),"activity change, negative = inhibition",Potency
CCc1noc(-c2ccn3c(CNC(=O)c4ccc(OC)c(F)c4)nnc3c2)n1,3.28%,
Cc1nc(-c2ccccc2)n(CC(=O)NCc2ccc(F)cc2)c(=O)c1CCO,3.13%,
COc1ccc(C(=O)N2CCC3(CC2)CC(OC)CCO3)cc1OC (stereo not given),-3.26%,
COc1ccc(CNC(=O)c2ccc3c(c2)N(C)C2CCCCN2C3=O)c(OC)c1 (stereo not given),-8.05%,
COCc1nncn1C1CCN(C(=O)c2ccccc2F)CC1,7.93%,
O=C(NC1CCN(c2cc(-c3ccc(F)cc3)[nH]n2)C1)c1cc2ccccc2[nH]1 (stereo not given),,6.31 µM (active)
Cn1cccc1CN1CCC(N2CCC[S+]2(=O)[O-])CC1,5.13% [at 172 µM],
C=CCN1C(=O)[C@@H]2C[C@@H](NC(=O)c3ccncc3)CCN2C1=O,-13.1% [at 172 µM],
CN1CCN(C2CCOC3(CCN(C(=O)c4cccc5[nH]ccc45)CC3)C2)CC1 (stereo not given),0%,
Cc1ccc2cc(CN3CCN(CC(N)=O)CC3)c(-c3cccs3)nc2c1,,12.6 µM (active)
COc1cncc(-c2cccc(COc3ccc4c(cnn4CC[S+](C)(=O)[O-])c3)c2)c1,-40% [at 172 µM],
COc1ccccc1N1CCN(C(=O)Cn2c(N3CCc4ccccc4C3)nc(C)cc2=O)CC1,-0.638%,
O=C(Cc1cccc(Cl)c1)N1CCC([C@@H]2CNC[C@H]2CO)CC1,1.45%,
COc1ccc(F)cc1CN1CCCC(CO)(CC2CC2)C1 (stereo not given),-8.73%,
CC(C)NC(=O)C1COC2(CCN(C(=O)c3ccccc3Cl)CC2)N1C(=O)c1ccccc1 (stereo not given),-6.51%,
O=C(NCc1ccccc1)NC1CCc2nn(CC3CC3)c(=O)n2CC1 (stereo not given),-2.7%,
CCCNC(=O)C(NC(=O)c1cccc(OC)c1)C1CCN(C(=O)c2ccccc2F)CC1 (stereo not given),-8.93%,
COCCOCC(=O)N1CCCC(c2nc(-c3ccccc3)no2)CCNC(=O)CC1 (stereo not given),3.55%,
Cn1cnnc1CC1CCN(c2nnnn2-c2ccccc2)CC1,1.99%,
O=C(NCC1CC1)C1CCN(C(=O)c2ncn3c2COC(c2ccccc2)C3)CC1 (stereo not given),,10 µM (active)
CCN1C(=O)CCN(C(=O)CCc2ccc(OC)cc2)CC12CCOCC2,7.94%,
Cc1cc(NC(=O)c2ccc3c(c2)OCCN(CCC(F)(F)F)C3)ccc1F,-28.7% [at 172 µM],
CN1c2cc(C(=O)N3CCC(C(N)=O)CC3)ccc2C(=O)N2CCCCC21 (stereo not given),0.0605%,
COc1ccc(NC(=O)CCC2CCN(S(=O)(=O)c3ccc(C)cc3)CC2)cc1F,-1.42%,

Structure (SMILES),"activity change, negative = inhibition",Potency
O=C(NCc1cccs1)c1ccc2c(c1)OCCN(c1ccccc1)C2,9.82% [at 172 µM],
Cc1ccsc1C(=O)NCC1Cn2cccc2C(=O)N1Cc1ccccc1 (stereo not given),-2.19%,
COCC1CN(C(=O)c2cc(C)n(C)n2)CC12CCNCC2 (stereo not given),1.59%,
CCCNC(=O)N(C1CCOCC1)C1CCN(C(=O)c2ccncc2)CC1,-2.08%,
Cc1ccc(C(=O)NC2CCN(c3cc(-c4cccs4)[nH]n3)C2)cc1 (stereo not given),-4.28%,
O=C(NCc1ccccc1C(F)(F)F)c1cc2n(n1)CC(c1ccc3c(c1)OCO3)OC2 (stereo not given),-10.1%,
CCN1c2cc(C(=O)Nc3ccc(OC)c(F)c3)ccc2C(=O)N2CCCCC21 (stereo not given),-15.5%,
O=[N+]([O-])c1cccc(-c2noc([C@@H]3C[C@@H](O)CN3Cc3cccnc3)n2)c1,-6.11% [at 172 µM],
CC(=O)N1CCc2[nH]cnc2C12CCN(C(=O)C(C)Oc1ccccc1)CC2 (stereo not given),3.66%,
CN(C)Cc1cn2c(=O)n(C)cc(-c3cccc(OCc4ccccc4)c3)c2n1,-15.5% [at 172 µM],
CCn1cnnc1CC1CCN(C(=O)C2CCN(Cc3nc(-c4cccc(C)c4)oc3C)CC2)CC1,1.99%,
CC(=O)N1CCc2sc(C(=O)NCc3ccc(F)cc3Cl)cc2C1,-11%,
O=C(c1ccc2c(c1)[nH]c(=O)n2C1CCC(O)CC1)N1CCc2ccccc2C1 (stereo not given),-1.05%,
COc1nccc(N2CCC(CC(=O)NCc3ccc(F)cc3Cl)CC2)n1,-5.33%,
O=C(c1ccc2c(c1)OCO2)N1CCCC2(CN[S+](=O)([O-])c3ccccc3N2)C1 (stereo not given),-5.81%,
Cc1nn(-c2ccc(C(C)C)cc2)c(C)c1[C@@H]1C=C[C@@H](NC(=O)CC2(CC(=O)O)CCCC2)C1,,35.5 µM (active)
O[C@H]1CC[C@@H](Cc2cc(-c3ccccc3)on2)O[C@@H]1CNCc1ccccc1,-0.0028% [at 172 µM],
CCNC(=O)N1CCCC1c1noc(CCC(=O)NCC2CC2)n1 (stereo not given),2.84%,
CCOC(=O)C1CCN(C(=O)c2cccc3c2CCN3C(=O)Nc2ccccc2)CC1,,5.62 µM (active)
Cc1noc(-c2cccc(OC3CN(C(=O)NCCc4ccccc4)C3)c2)n1,6.4%,
CCN1c2cc(C(=O)Nc3ccc(F)c(Cl)c3)ccc2C(=O)N2CCCCC21 (stereo not given),-9.38%,
COc1ccc(NC(=O)c2ccc(CN3C(=O)NC4(CCOCC4)C3=O)cc2)c(OC)c1,-23.3%,
COc1ccc(CN2CCc3oc(C)c(C(=O)NC(C)Cn4ccc(C)n4)c3C2)cc1 (stereo not given),2.61%,
